Screens as filed in PubChem BioAssay.
FMDV antiviral – blocks foot and mouth disease virus | FMDV antiviral cell-based qHTS | Potency, µM (highest dose often 57.9 µM), inactives show top-dose activity change, negative = inhibition, most hits filed as inhibitors | 410,000 compounds, 1.2% hits | AID 1159524; calls by dose curve; tested in HEK293T cells; further: read-out not given here; potency means the concentration at half of the fitted maximal effect; nearly all actives have a fitted effect of over 45% in size
Sm TGR block – blocks Schistosoma mansoni thioredoxin glutathione reductase; Q962Y6; AID 485364; 360,000 compounds, 3% hits; Potency, µM (top dose mostly 114 µM), for the others: at the highest dose activity change, negative = inhibition, usual class: inhibitors; purified TGR, DTNB reduction, TNB absorbance 405 nm; further: potency means the concentration at half of the fitted maximal effect; nearly all actives have a fitted effect of over 60% in size
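Kinetic colorimetric format: TGR-catalysed, NADPH-driven DTNB reduction monitored via TNB absorbance. Enzyme dispensed at 20 nM; compound exposure 15 min at room temperature before reaction start.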
HCV inh – HCV inhibition. Huh7.5.1 HCVcc-Cre infection, luciferase reporter, 44 h. Potency, µM (doses to about 41.8 µM), without a hit: top-dose activity change, negative = inhibition, actives largely listed as inhibitors. 340,000 compounds, 3.4% hits; further: potency means the concentration at half of the fitted maximal effect
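Compounds are dispensed onto cells plated 4 h earlier at 1,000 per well, with HCVcc-Cre virus (about 0.5 moi) added next. Following 44 h of culture, luminescent signal is measured for 15 sec after 15 min with substrate at room temperature.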
Vaccinia mCherry – vaccinia inhibition (mCherry reporter); AID 720579; 310,000 compounds, 0.63% hits; Potency, µM (top dose mostly 36.5 µM), inactives show top-dose activity change, negative = inhibition, hits mostly inhibitors; Vaccinia virus mCherry reporter infection, fluorescence; calls by dose curve; tested in A549 cells; further: potency means the concentration at half of the fitted maximal effect; nearly all actives have a fitted effect of over 35% in size
HCMV antiviral – human cytomegalovirus inhibition; HFF cells, HCMV-luciferase reporter, 72 h; hits give low values; 410,000 compounds, 4.5% hits; activity change, negative = inhibition, % at 57.5 µM; in the data active means activity change below about -60%; inconclusive means no clear call, values can overlap the other calls; inactive means above about -39%
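Luciferase read-out from HCMV-luciferase-infected HFFs (MOI 1 PFU/cell) 72 h post infection at 37C; compounds added after 16 h cell attachment; activity normalized between buffer-only basal and Salinomycin (10uM) inhibitor controls.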
VACV Venus inh – inhibitors of vaccinia virus (Venus reporter); 330,000 compounds, 0.46% hits; Potency, µM (doses to about 36.5 µM), for the others: at the top dose activity change, negative = inhibition, most hits filed as inhibitors; AID 720580; Vaccinia virus Venus reporter expression, fluorescence; calls by dose curve; tested in A549 cells; further: potency means the concentration at half of the fitted maximal effect; nearly all actives have a fitted effect of over 30% in size
Active calls of the source: *; ! = repeats disagree; [ ] = remark or other dose. A selection: hits, their analogues and other compounds. The true share with any hit is near 9.3%. Unless noted, the call rests on the fitted dose curve; in most records, active means well fitted curve in the direction sought with a large enough effect; inconclusive means small, poorly fitted or top-dose-only effect, or another doubt; inactive means no such curve, though single readings can be large; an effect the other way counts as inactive or inconclusive. On the % scale 0 is the no-effect control and ±100 the full control effect.

How did Cc1ccc(-c2nnc(N3CCN(CCO)CC3)c3ccccc23)cc1 do in these assays?
FMDV antiviral: -11.6%; Sm TGR block: 7.0%; HCV inh: 6.7%; Vaccinia mCherry: -28.3%; HCMV antiviral: -35.5; VACV Venus inh: -9.5%

Results for O=C1CC(N2CCC(O)(c3ccc(Cl)cc3)CC2)C(=O)N1Cc1ccc(N2CCCC2=O)cc1 (stereo not drawn) ?
FMDV antiviral: inconclusive; Sm TGR block: 31.6µM*; HCV inh: inconclusive; Vaccinia mCherry: -26.4%; HCMV antiviral: -22.9; VACV Venus inh: -20.8%

Results for O=C(NC(=S)Nc1ccc(Oc2ccc(Cl)cc2)cc1)c1ccccc1 ?
FMDV antiviral: -21.5%; Sm TGR block: -17.2%; HCV inh: inconclusive; Vaccinia mCherry: -7.9%; HCMV antiviral: -87.0*; VACV Venus inh: -29.2%

What do the screens show for `Cc1cc(C)cc(S(=O)(=O)c2cnc3ccccc3n2)c1`?
FMDV antiviral: inconclusive; Sm TGR block: inconclusive; HCV inh: -7.5%; Vaccinia mCherry: 1.7%; HCMV antiviral: -13.7; VACV Venus inh: -0.1%

Results for Cc1ccccc1NC(=O)C1C2C=CC(C3CC23)C1C(=O)O (stereo not drawn) ?
FMDV antiviral: -15.4%; Sm TGR block: -0.9%; HCV inh: 9.3%; Vaccinia mCherry: inactive; HCMV antiviral: 7.0; VACV Venus inh: 1.7%

How did COc1ccc(NC(=O)c2cccc(-n3cnnn3)c2)cc1 do in these assays?
FMDV antiviral: 5.4%; Sm TGR block: -8.7%; HCV inh: 19.5%; HCMV antiviral: -23.9

What do the screens show for `COc1ccc(OC)c(NC(=O)CCCc2ccccc2)c1`?
FMDV antiviral: 3.7%; Sm TGR block: -23.2%; HCV inh: 0.8%; HCMV antiviral: -11.2

How did COC(=O)C1=C(C)N(Cc2ccc(OC)cc2)C(=O)C1 do in these assays?
FMDV antiviral: -4.1%; Sm TGR block: -6.2%; HCV inh: 3.9%; HCMV antiviral: -3.3

What do the screens show for `N#Cc1c(N)nc2c(c1-c1ccc3c(c1)OCO3)CCc1ccccc1-2`?
FMDV antiviral: inconclusive; Sm TGR block: 3.3%; HCV inh: 12.6µM*; Vaccinia mCherry: inconclusive; HCMV antiviral: 7.9; VACV Venus inh: inconclusive

What do the screens show for `Nc1c(C(=O)NCc2ccco2)c2nc3ccccc3nc2n1CCN1CCCCC1`?
Sm TGR block: -17.5%; HCV inh: inconclusive; Vaccinia mCherry: -12.5%; HCMV antiviral: -68.0*; VACV Venus inh: -19.7%

What do the screens show for `CCCCC[n+]1cccc2c3ccccc3ccc21`?
FMDV antiviral: inconclusive; Sm TGR block: 8.2%; HCV inh: inconclusive; HCMV antiviral: -95.4*

What do the screens show for `COC(=O)C1OC(=O)C2OC23[C@]2(C)C(O)CC4C(C)(C)C(OC(C)=O)CC(OC(C)=O)[C@@]4(C)C2CC[C@@]13C` (stereo partly drawn)?
FMDV antiviral: -8.7%; Vaccinia mCherry: -9.2%; VACV Venus inh: -6.7%

What do the screens show for `Cc1cccc(C)c1OCc1nnc(SCC(=O)NCCc2ccccc2)o1`?
FMDV antiviral: -21.8%; Sm TGR block: -20.7%; HCV inh: -9.0%; HCMV antiviral: 6.8

Results for O=C(NC1CC(=O)N(c2ccccc2)C1)C1CCCCC1 (stereo not drawn) ?
FMDV antiviral: -18.5%; Sm TGR block: -1.4%; Vaccinia mCherry: -12.1%[7.34 µM]; HCMV antiviral: 47.7; VACV Venus inh: -10.2%[7.34 µM]

How did Cc1nc2ncnn2c(N2CCCC(C(=O)Nc3ccc4c(c3)CCC4)C2)c1C (stereo not drawn) do in these assays?
FMDV antiviral: 25.1µM*; Sm TGR block: -7.4%; HCV inh: 10µM*; HCMV antiviral: -101.1*

Results for CC(=O)N(CCCc1ccc(C(C)(C)C)cc1)CCCN(C)C ?
Sm TGR block: 7.9%; HCV inh: 7.94µM*; Vaccinia mCherry: inactive; HCMV antiviral: inconclusive; VACV Venus inh: -8.0%

How did COc1cc(NS(=O)(=O)c2ccc(NC(=S)NC(=O)c3ccc(F)cc3)cc2)nc(OC)n1 do in these assays?
FMDV antiviral: 43.9%; Sm TGR block: 31.6µM*; HCV inh: 17.5%; Vaccinia mCherry: 0.9%; HCMV antiviral: 14.8; VACV Venus inh: -7.1%

Results for Cc1ccc(NC2SC(=O)N(Cc3cccc(C(=O)O)c3)C2=O)cc1 (stereo not drawn) ?
FMDV antiviral: 12.2%; Sm TGR block: -7.3%; HCV inh: 8.7%; Vaccinia mCherry: -19.2%; HCMV antiviral: 19.7; VACV Venus inh: -22.8%

Results for CN1CC(=O)N(CC(=O)Nc2ccc(OCc3ccccc3)cc2)C1=O ?
FMDV antiviral: 60.0%; HCV inh: -29.6%; Vaccinia mCherry: -0.8%; HCMV antiviral: 3.4; VACV Venus inh: -1.2%

How did CCCCCN(C(=O)COC(=O)Cc1c(C)nc2ccccc2c1C)c1c(N)n(CCCC)c(=O)[nH]c1=O do in these assays?
FMDV antiviral: -8.2%; Sm TGR block: 2.6%; HCV inh: -10.2%; Vaccinia mCherry: -25.8%; HCMV antiviral: -22.1; VACV Venus inh: -9.4%

Results for O=C(OCn1nnc2ccccc2c1=O)c1cc(-c2ccccc2Cl)nc2ccccc12 ?
FMDV antiviral: -4.6%; Sm TGR block: -2.4%; HCV inh: 7.1%; Vaccinia mCherry: inactive; HCMV antiviral: -9.1; VACV Venus inh: -5.8%

How did O=C(NC1CCOC1)c1cc(COc2cccc(C(F)(F)F)c2)on1 (stereo not drawn) do in these assays?
FMDV antiviral: 17.1%; Sm TGR block: -24.2%; HCV inh: inconclusive; HCMV antiviral: 86.4

How did CCCC(O)(CCN1CCCCC1)c1ccc(OCC)cc1 (stereo not drawn) do in these assays?
FMDV antiviral: -20.9%; Sm TGR block: 3.98µM*; HCV inh: inconclusive; Vaccinia mCherry: inactive; HCMV antiviral: 26.3; VACV Venus inh: -8.0%

Results for O=C(OCC(=O)C12CC3CC(CC(C3)C1)C2)c1ccc(CO)cc1 ?
FMDV antiviral: 0.0%; Sm TGR block: -4.5%; HCV inh: -6.7%; HCMV antiviral: -18.1

Results for Cc1ccc(/C=C/C(=O)NC(=S)Nc2ccccc2C(=O)NC2CCCCC2)cc1 ?
Sm TGR block: 10.5%; HCV inh: -20.2%; Vaccinia mCherry: -1.8%; HCMV antiviral: -36.1; VACV Venus inh: 0.3%

What do the screens show for `Cc1cc(S(=O)(=O)NC(C)C)ccc1OCC(=O)N1CCN(Cc2ccc3c(c2)OCO3)CC1`?
FMDV antiviral: inconclusive; Sm TGR block: -12.3%; HCV inh: inconclusive; Vaccinia mCherry: -15.4%; HCMV antiviral: -83.9*; VACV Venus inh: inconclusive

What do the screens show for `Cc1ccc2[nH]c(=O)c3cc(C(=O)N(C)c4ccc(C)c(C)c4)sc3c2c1`?
FMDV antiviral: inconclusive; Sm TGR block: -4.2%; HCV inh: -26.1%; HCMV antiviral: -60.6*

How did CC(C)NS(=O)(=O)c1ccc(OCC(=O)N2CCN(Cc3ccc4c(c3)OCO4)CC2)c(Cl)c1 do in these assays?
FMDV antiviral: inconclusive; Sm TGR block: 19.7%; HCV inh: 11.2µM*; Vaccinia mCherry: inconclusive; HCMV antiviral: -68.3*; VACV Venus inh: -28.8%

What do the screens show for `CC12CCC(=O)N1C(C(=O)NCCN1C(=O)S/C(=C\c3ccc(F)cc3)C1=O)CS2` (stereo not drawn)?
FMDV antiviral: -18.6%; Sm TGR block: -14.4%; HCV inh: -1.0%; Vaccinia mCherry: inconclusive; HCMV antiviral: -21.4; VACV Venus inh: -21.3%
